The whole screen tested about 5,500 compounds, of which about 2,000 (36%) were called active. Roughly 18% stayed inconclusive and do not appear here. Cut-off read from the data, not from the text of the source: active = normalized growth mostly below about 0.91 (no sharp cut-off); inconclusive = no clear call, values can overlap the other calls; inactive = mostly above about 0.92. The list shows a part of the results.
Experiment: chemical genetic growth profiling, strain panel (AID 1159580);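 note: tested at 20 µM; growth read once vehicle control cultures reached saturation at 30 °C; 1 = growth at the plate median or of vehicle wells; lower values mean less growth of the strain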
Details: growth OD

Measured: normalized growth

O=C(NCO)c1cccnc1
inactive: S. cerevisiae deletion strains, locus YJR075W, strain HOC1, stronger effect = lower value 0.992 | S. cerevisiae deletion strains, locus YKL009W, strain mrt4, stronger effect = lower value 0.984 | S. cerevisiae deletion strains, locus YKL068W, stronger effect = lower value 0.974 | S. cerevisiae deletion strains, locus YKL085W, strain MDH1 (second series), stronger effect = lower value 1 | S. cerevisiae deletion strains, locus YKL085W, strain MDH1, stronger effect = lower value 1 | S. cerevisiae deletion strains, locus YKL160W, strain elf1, stronger effect = lower value 1.01 | S. cerevisiae deletion strains, locus YKL190W, strain CNB1, stronger effect = lower value 0.997 | S. cerevisiae deletion strains, locus YKR001C, strain vps1, stronger effect = lower value 0.99 | S. cerevisiae deletion strains, locus YKR026C, strain gcn3, stronger effect = lower value 1.01 | S. cerevisiae deletion strains, locus YKR091W, strain srl3, stronger effect = lower value 1 | S. cerevisiae deletion strains, locus YLL001W, strain dnm1, stronger effect = lower value 0.992 | S. cerevisiae deletion strains, locus YLL026W, stronger effect = lower value 1 | S. cerevisiae deletion strains, locus YLL041C, strain sdh2, stronger effect = lower value 1.01 | S. cerevisiae deletion strains, locus YLR027C, strain aat2, stronger effect = lower value 1.01 | S. cerevisiae deletion strains, locus YLR039C, strain RIC1, stronger effect = lower value 0.939 | S. cerevisiae deletion strains, locus YLR058C, strain SHM2, stronger effect = lower value 0.986 | S. cerevisiae deletion strains, locus YLR102C, strain apc9, stronger effect = lower value 0.985 | S. cerevisiae deletion strains, locus YLR113W, strain HOG1, stronger effect = lower value 0.997 | S. cerevisiae deletion strains, locus YLR221C, strain rsa3, stronger effect = lower value 1.01 | S. cerevisiae deletion strains, locus YLR258W, strain gsy2, stronger effect = lower value 1.01 | S. cerevisiae deletion strains, locus YLR262C, strain YPT6 (second series), stronger effect = lower value 0.995 | S. cerevisiae deletion strains, locus YLR262C, strain YPT6, stronger effect = lower value 0.954 | S. cerevisiae deletion strains, locus YLR268W, strain sec22, stronger effect = lower value 0.993 | S. cerevisiae deletion strains, locus YLR320W, strain mms22, stronger effect = lower value 1 | S. cerevisiae deletion strains, locus YLR330W, strain CHS5, stronger effect = lower value 0.981 | S. cerevisiae deletion strains, locus YLR342W, strain FKS1 (second series), stronger effect = lower value 1.01 | S. cerevisiae deletion strains, locus YLR342W, strain FKS1, stronger effect = lower value 1.01 | S. cerevisiae deletion strains, locus YLR357W, strain rsc2, stronger effect = lower value 0.974 | S. cerevisiae deletion strains, locus YLR370C, strain arc18, stronger effect = lower value 1.01 | S. cerevisiae deletion strains, locus YLR371W, strain rom2, stronger effect = lower value 0.971 | S. cerevisiae deletion strains, locus YLR384C, strain iki3, stronger effect = lower value 0.997 | S. cerevisiae deletion strains, locus YLR418C, strain cdc73, stronger effect = lower value 1.03 | S. cerevisiae deletion strains, locus YML016C, strain PPZ1, stronger effect = lower value 0.998 | S. cerevisiae deletion strains, locus YML032C, strain rad52, stronger effect = lower value 0.975 | S. cerevisiae deletion strains, locus YML120C, strain ndi1, stronger effect = lower value 1.01 | S. cerevisiae deletion strains, locus YML124C, strain tub3, stronger effect = lower value 1 | S. cerevisiae deletion strains, locus YMR058W, strain fet3, stronger effect = lower value 1 | S. cerevisiae deletion strains, locus YMR078C, strain ctf18, stronger effect = lower value 0.993 | S. cerevisiae deletion strains, locus YMR125W, strain sto1, stronger effect = lower value 0.997 | S. cerevisiae deletion strains, locus YMR129W, stronger effect = lower value 0.987 | S. cerevisiae deletion strains, locus YMR205C, strain PFK2, stronger effect = lower value 0.992 | S. cerevisiae deletion strains, locus YMR223W, strain ubp8, stronger effect = lower value 0.988 | S. cerevisiae deletion strains, locus YMR231W, strain pep5, stronger effect = lower value 1.01 | S. cerevisiae deletion strains, locus YMR263W, strain SAP30, stronger effect = lower value 0.999 | S. cerevisiae deletion strains, locus YMR307W, strain GAS1, stronger effect = lower value 1.08 | S. cerevisiae deletion strains, locus YNL067W, strain RPL9B, stronger effect = lower value 0.995 | S. cerevisiae deletion strains, locus YNL071W, strain lat1, stronger effect = lower value 1.02 | S. cerevisiae deletion strains, locus YNL128W, strain TEP1, stronger effect = lower value 0.999 | S. cerevisiae deletion strains, locus YNL153C, strain GIM3, stronger effect = lower value 1 | S. cerevisiae deletion strains, locus YNL183C, strain NPR1, stronger effect = lower value 0.92 | S. cerevisiae deletion strains, locus YNL209W, strain ssb2, stronger effect = lower value 0.999 | S. cerevisiae deletion strains, locus YNL233W, strain BNI4, stronger effect = lower value 1.01 | S. cerevisiae deletion strains, locus YNL248C, strain rpa49, stronger effect = lower value 1 | S. cerevisiae deletion strains, locus YNL250W, strain rad50, stronger effect = lower value 0.983 | S. cerevisiae deletion strains, locus YNL271C, strain bni1, stronger effect = lower value 0.978 | S. cerevisiae deletion strains, locus YNL298W, strain CLA4, stronger effect = lower value 0.996 | S. cerevisiae deletion strains, locus YNL307C, strain MCK1, stronger effect = lower value 0.993 | S. cerevisiae deletion strains, locus YNL322C, strain KRE1 (second series), stronger effect = lower value 1.01 | S. cerevisiae deletion strains, locus YNL322C, strain KRE1, stronger effect = lower value 0.986 | S. cerevisiae deletion strains, locus YNR049C, strain mso1, stronger effect = lower value 1.01 | S. cerevisiae deletion strains, locus YNR052C, strain pop2, stronger effect = lower value 0.984 | S. cerevisiae deletion strains, locus YOL006C, strain TOP1, stronger effect = lower value 0.997 | S. cerevisiae deletion strains, locus YOL012C, strain htz1 0.887 | S. cerevisiae deletion strains, locus YOL147C, strain pex11, stronger effect = lower value 0.988 | S. cerevisiae deletion strains, locus YOR001W, strain rrp6, stronger effect = lower value 0.999 | S. cerevisiae deletion strains, locus YOR061W, strain CKA2, stronger effect = lower value 0.991 | S. cerevisiae deletion strains, locus YOR069W, strain VPS5, stronger effect = lower value 0.989 | S. cerevisiae deletion strains, locus YOR070C, strain gyp1, stronger effect = lower value 1 | S. cerevisiae deletion strains, locus YOR080W, strain dia2, stronger effect = lower value 1 | S. cerevisiae deletion strains, locus YOR083W, strain WHI5, stronger effect = lower value 1 | S. cerevisiae deletion strains, locus YOR106W, strain vam3, stronger effect = lower value 1.02 | S. cerevisiae deletion strains, locus YOR136W, strain idh2, stronger effect = lower value 0.982 | S. cerevisiae deletion strains, locus YOR144C, strain elg1, stronger effect = lower value 0.978 | S. cerevisiae deletion strains, locus YOR184W, strain ser1, stronger effect = lower value 0.959 | S. cerevisiae deletion strains, locus YOR231W, strain MKK1, stronger effect = lower value 0.98 | S. cerevisiae deletion strains, locus YOR265W, strain rbl2, stronger effect = lower value 1.01 | S. cerevisiae deletion strains, locus YOR270C, strain vph1, stronger effect = lower value 1.02 | S. cerevisiae deletion strains, locus YOR290C, strain snf2, stronger effect = lower value 0.943 | S. cerevisiae deletion strains, locus YOR316C, strain cot1, stronger effect = lower value 0.997 | S. cerevisiae deletion strains, locus YPL051W, strain arl3, stronger effect = lower value 1 | S. cerevisiae deletion strains, locus YPL055C, strain LGE1, stronger effect = lower value 1.02 | S. cerevisiae deletion strains, locus YPL078C, strain atp4, stronger effect = lower value 1.01 | S. cerevisiae deletion strains, locus YPL106C, strain sse1, stronger effect = lower value 0.998 | S. cerevisiae deletion strains, locus YPL240C, strain hsp82, stronger effect = lower value 1.02 | S. cerevisiae deletion strains, locus YPL241C, strain CIN2, stronger effect = lower value 0.958 | S. cerevisiae deletion strains, locus YPL256C, strain CLN2, stronger effect = lower value 0.985 | S. cerevisiae deletion strains, locus YPR119W, strain clb2, stronger effect = lower value 0.986 | S. cerevisiae deletion strains, locus YPR141C, strain kar3, stronger effect = lower value 0.992 | S. cerevisiae deletion strains, locus YPR163C, strain tif3, stronger effect = lower value 0.989 | S. cerevisiae deletion strains, locus YPR167C, strain met16, stronger effect = lower value 1 | S. cerevisiae deletion strains, strain wtn01, stronger effect = lower value 0.996 | S. cerevisiae strains, strain wild type, stronger effect = lower value 0.986

Reference: PubChem BioAssay AID1159580 (chemical genetic matrix, 2015)
